The record followed here is ChEMBL document CHEMBL1961873, “Compounds: GSK PKIS; Assays: Nanosyn kinase panel” (2012).

Each structure is given as a SMILES string.

For experiment [1], the target named is Tyrosine-protein kinase CSK (Homo sapiens) (UniProt P41240). Conditions: at 1 µM.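 Note: each value is an averaged inhibition reading.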
Experiment [2] has as its target T1, Discoidin domain-containing receptor 2 (Homo sapiens) (UniProt Q16832).
T1 sequence (whole entry): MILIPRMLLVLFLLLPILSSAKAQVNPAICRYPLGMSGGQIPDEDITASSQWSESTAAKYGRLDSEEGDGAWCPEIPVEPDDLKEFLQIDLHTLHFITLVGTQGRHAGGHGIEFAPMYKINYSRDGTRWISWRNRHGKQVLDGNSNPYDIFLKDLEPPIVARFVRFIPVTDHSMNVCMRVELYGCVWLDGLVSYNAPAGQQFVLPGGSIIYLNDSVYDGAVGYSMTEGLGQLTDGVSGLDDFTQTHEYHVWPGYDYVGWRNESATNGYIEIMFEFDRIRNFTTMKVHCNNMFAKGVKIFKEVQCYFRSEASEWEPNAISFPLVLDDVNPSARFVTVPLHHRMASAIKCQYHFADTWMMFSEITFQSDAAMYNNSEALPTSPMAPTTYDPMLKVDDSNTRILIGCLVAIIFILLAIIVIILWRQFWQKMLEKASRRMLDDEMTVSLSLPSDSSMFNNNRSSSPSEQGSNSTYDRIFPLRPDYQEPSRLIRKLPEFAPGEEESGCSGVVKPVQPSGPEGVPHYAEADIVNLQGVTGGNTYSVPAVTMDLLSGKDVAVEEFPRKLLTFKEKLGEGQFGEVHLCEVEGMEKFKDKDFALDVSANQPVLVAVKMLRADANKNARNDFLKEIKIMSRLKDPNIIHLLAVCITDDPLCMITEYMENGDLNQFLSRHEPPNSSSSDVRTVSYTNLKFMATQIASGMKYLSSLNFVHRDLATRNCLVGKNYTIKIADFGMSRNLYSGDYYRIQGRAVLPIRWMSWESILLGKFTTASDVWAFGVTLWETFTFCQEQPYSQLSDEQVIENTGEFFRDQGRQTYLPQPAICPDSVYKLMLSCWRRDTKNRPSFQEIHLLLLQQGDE
Conditions: at 0.1 µM.

Experiment [3] concerns the target T1, Discoidin domain-containing receptor 2 (Homo sapiens). Conditions: at 1 µM.
The target of experiment [4] is Epidermal growth factor receptor (Homo sapiens) (UniProt P00533). Conditions: at 0.1 µM.
Sequence of Epidermal growth factor receptor (Homo sapiens) (P00533 whole entry): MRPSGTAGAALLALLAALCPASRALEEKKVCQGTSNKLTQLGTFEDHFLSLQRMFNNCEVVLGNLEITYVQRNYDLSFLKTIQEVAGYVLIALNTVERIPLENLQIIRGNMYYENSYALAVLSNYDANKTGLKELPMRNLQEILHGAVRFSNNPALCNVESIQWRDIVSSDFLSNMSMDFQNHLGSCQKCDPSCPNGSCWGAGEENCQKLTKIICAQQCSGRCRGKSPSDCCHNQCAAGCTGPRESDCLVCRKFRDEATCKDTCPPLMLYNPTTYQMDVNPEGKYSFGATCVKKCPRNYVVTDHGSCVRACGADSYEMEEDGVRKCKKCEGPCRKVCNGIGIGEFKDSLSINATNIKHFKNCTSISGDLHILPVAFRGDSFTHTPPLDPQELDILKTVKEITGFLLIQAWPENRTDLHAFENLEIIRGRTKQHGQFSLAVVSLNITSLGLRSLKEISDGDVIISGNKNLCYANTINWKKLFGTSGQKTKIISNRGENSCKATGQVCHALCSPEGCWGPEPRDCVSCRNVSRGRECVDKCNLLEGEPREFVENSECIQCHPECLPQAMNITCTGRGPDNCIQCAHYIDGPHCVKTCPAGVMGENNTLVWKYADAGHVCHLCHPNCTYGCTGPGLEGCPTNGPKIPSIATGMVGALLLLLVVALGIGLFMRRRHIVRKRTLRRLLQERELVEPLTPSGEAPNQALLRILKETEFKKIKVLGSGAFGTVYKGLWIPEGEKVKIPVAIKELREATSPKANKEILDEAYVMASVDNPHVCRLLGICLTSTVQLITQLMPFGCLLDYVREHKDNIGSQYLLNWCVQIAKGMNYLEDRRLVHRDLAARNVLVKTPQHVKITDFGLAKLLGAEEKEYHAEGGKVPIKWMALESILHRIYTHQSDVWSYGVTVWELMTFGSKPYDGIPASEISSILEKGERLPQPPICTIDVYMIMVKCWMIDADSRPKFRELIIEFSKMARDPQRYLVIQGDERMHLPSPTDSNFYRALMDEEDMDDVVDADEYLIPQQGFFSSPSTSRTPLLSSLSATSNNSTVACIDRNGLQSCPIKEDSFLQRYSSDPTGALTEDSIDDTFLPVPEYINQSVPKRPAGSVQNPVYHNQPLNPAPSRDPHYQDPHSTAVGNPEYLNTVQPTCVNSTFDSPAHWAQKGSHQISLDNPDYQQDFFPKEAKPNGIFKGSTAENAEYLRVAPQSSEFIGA
Experiment [5] has the same target. Conditions: at 1 µM.
The subject of experiment [6] is Epidermal growth factor receptor (Homo sapiens), P00533 [L858R]. Particulars: at 0.1 µM.
Experiment [7] has the same test system. Conditions: at 1 µM.
Experiment [8] relates to Epidermal growth factor receptor (Homo sapiens), P00533 [L861Q]. Conditions: at 0.1 µM.
Sequence of Epidermal growth factor receptor (Homo sapiens), P00533 [L861Q] (P00533 whole entry L861Q): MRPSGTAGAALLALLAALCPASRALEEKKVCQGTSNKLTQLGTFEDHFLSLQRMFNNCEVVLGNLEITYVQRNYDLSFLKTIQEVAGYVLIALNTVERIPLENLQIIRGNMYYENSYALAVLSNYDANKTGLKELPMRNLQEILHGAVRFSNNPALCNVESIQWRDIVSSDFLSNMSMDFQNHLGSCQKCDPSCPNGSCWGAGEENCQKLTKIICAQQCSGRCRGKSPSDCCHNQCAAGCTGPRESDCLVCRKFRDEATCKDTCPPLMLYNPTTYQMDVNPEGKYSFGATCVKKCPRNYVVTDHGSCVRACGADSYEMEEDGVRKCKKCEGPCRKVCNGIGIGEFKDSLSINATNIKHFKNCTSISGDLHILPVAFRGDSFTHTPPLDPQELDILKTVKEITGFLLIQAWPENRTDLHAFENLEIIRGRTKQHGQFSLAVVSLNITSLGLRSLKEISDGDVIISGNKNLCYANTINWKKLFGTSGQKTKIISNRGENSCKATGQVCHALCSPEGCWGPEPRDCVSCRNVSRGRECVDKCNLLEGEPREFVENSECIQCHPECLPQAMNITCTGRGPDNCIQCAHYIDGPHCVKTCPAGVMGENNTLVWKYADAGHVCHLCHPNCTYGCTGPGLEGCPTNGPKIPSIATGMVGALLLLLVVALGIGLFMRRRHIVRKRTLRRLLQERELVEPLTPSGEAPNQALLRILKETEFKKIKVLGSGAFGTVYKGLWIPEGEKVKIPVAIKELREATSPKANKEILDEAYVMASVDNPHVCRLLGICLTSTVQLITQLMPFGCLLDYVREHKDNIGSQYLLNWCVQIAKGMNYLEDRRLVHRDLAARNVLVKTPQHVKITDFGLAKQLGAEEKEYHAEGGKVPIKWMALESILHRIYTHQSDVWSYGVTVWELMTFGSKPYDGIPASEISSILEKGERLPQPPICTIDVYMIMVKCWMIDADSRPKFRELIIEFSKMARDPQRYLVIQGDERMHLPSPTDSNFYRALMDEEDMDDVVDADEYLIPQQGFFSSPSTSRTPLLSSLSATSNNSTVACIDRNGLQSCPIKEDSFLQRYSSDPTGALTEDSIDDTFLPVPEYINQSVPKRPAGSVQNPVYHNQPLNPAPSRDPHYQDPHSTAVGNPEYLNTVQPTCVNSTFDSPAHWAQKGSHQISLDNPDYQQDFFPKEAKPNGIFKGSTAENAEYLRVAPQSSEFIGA
The test system is the same in experiment [9]. Conditions: at 1 µM.
Experiment [10] has as its system Epidermal growth factor receptor (Homo sapiens), P00533 [T790M]. Particulars: at 0.1 µM.
Experiment [11] shares this test system. Particulars: at 1 µM.
Experiment [12] deals with Epidermal growth factor receptor (Homo sapiens), P00533 [L858R,T790M]. Particulars: at 0.1 µM.
Sequence of Epidermal growth factor receptor (Homo sapiens), P00533 [L858R,T790M] (P00533 whole entry T790M/L858R, looked up): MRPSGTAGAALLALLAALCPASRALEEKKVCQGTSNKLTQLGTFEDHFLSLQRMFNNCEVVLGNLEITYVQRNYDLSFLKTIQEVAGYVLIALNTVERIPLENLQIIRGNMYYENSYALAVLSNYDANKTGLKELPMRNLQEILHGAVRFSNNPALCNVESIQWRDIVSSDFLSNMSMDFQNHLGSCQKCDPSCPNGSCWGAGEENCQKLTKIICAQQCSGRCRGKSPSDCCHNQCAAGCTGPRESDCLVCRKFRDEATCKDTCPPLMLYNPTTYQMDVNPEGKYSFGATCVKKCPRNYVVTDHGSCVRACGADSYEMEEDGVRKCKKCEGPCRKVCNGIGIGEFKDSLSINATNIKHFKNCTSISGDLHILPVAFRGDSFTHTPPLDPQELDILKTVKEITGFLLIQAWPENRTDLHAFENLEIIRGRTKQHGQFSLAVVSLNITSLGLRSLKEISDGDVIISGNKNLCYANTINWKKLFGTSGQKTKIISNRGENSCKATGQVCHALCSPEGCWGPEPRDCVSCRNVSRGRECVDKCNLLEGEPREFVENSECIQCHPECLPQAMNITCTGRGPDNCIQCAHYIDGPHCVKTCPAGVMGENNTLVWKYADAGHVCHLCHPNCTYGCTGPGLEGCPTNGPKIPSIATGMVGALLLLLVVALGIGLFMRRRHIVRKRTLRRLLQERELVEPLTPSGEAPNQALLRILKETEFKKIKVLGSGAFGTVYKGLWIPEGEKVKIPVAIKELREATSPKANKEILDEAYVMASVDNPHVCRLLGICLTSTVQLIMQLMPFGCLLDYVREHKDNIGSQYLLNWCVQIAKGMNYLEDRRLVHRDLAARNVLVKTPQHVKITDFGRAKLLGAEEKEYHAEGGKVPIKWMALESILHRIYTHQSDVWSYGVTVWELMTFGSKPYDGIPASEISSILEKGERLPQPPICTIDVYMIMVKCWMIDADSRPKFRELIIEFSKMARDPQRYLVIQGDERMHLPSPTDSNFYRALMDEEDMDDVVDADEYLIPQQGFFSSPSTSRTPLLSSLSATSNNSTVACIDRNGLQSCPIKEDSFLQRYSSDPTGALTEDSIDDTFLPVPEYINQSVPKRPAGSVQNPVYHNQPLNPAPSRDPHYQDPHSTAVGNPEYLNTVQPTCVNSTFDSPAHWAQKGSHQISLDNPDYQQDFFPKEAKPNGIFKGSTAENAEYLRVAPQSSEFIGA
For experiment [13] the test system is unchanged. Conditions: at 1 µM.
For experiment [14], the target named is Ephrin type-A receptor 2 (Homo sapiens) (UniProt P29317). Particulars: at 0.1 µM.
Experiment [15] shares this target. Particulars: at 1 µM.
In experiment [16] the target is T2, Ephrin type-A receptor 3 (Homo sapiens) (UniProt P29320).
T2 sequence (whole entry): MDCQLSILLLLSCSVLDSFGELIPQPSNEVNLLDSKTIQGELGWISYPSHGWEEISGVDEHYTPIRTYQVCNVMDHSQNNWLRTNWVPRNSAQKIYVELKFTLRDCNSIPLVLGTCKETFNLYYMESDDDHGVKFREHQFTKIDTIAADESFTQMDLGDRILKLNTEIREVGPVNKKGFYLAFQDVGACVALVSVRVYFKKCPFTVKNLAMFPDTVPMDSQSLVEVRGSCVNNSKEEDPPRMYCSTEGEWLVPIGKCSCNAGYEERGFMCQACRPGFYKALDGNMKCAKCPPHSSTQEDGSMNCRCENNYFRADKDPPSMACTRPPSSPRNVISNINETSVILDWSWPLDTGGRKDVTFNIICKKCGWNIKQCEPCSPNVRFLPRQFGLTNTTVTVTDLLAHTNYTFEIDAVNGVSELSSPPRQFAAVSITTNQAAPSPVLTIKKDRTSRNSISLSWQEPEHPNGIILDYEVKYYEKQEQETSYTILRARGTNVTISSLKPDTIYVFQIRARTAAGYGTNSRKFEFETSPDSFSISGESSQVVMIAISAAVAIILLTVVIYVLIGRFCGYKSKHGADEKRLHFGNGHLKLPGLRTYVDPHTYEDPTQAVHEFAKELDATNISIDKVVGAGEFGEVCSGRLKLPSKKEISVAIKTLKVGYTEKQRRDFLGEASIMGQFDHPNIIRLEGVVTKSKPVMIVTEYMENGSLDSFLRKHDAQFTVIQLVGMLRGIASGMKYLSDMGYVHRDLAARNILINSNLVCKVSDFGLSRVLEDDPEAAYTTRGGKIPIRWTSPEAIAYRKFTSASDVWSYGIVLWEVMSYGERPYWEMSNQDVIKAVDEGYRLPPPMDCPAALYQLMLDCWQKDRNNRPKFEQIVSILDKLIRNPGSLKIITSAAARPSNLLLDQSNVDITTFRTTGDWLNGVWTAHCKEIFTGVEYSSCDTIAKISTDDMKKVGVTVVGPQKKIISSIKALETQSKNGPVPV
Conditions: at 0.1 µM.

For experiment [17], the target named is T2, Ephrin type-A receptor 3 (Homo sapiens). Conditions: at 1 µM.
The target of experiment [18] is Ephrin type-A receptor 4 (Homo sapiens) (UniProt P54764). Conditions: at 0.1 µM.
Experiment [19] shares this target. Conditions: at 1 µM.
The target in experiment [20] is T3, Ephrin type-B receptor 2 (Homo sapiens) (UniProt P29323).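 Note: reported as mean inhibition of EPHB2, from the GSK PKIS dataset.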
T3 sequence (whole entry): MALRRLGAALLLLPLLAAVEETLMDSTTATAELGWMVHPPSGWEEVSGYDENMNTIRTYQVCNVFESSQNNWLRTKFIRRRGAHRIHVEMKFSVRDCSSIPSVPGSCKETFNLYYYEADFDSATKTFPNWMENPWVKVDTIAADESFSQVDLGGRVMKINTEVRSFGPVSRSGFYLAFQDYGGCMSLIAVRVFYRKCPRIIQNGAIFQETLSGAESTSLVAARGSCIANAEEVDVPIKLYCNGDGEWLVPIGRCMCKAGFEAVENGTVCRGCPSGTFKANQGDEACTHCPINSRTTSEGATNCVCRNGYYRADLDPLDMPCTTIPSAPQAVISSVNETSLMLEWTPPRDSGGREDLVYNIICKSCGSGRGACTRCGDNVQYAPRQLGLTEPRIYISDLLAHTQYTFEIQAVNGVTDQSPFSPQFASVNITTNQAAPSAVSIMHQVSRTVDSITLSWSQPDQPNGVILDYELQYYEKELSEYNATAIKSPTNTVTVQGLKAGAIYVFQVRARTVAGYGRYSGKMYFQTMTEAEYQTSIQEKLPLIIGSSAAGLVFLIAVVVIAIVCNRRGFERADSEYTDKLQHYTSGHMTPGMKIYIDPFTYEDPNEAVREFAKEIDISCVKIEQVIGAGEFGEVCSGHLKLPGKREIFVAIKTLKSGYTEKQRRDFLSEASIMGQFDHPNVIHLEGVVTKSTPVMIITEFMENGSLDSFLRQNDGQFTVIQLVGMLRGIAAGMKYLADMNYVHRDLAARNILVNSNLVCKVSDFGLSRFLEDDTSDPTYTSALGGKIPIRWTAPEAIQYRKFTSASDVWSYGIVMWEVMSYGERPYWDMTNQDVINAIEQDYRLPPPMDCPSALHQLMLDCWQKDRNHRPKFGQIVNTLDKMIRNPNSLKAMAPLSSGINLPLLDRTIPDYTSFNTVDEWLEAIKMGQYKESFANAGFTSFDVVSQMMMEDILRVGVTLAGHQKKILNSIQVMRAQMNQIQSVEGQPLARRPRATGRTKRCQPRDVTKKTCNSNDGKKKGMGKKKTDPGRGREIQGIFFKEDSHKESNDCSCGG
Particulars: at 0.1 µM.

Sequence of Epidermal growth factor receptor (Homo sapiens), P00533 [L858R] (P00533 whole entry L858R): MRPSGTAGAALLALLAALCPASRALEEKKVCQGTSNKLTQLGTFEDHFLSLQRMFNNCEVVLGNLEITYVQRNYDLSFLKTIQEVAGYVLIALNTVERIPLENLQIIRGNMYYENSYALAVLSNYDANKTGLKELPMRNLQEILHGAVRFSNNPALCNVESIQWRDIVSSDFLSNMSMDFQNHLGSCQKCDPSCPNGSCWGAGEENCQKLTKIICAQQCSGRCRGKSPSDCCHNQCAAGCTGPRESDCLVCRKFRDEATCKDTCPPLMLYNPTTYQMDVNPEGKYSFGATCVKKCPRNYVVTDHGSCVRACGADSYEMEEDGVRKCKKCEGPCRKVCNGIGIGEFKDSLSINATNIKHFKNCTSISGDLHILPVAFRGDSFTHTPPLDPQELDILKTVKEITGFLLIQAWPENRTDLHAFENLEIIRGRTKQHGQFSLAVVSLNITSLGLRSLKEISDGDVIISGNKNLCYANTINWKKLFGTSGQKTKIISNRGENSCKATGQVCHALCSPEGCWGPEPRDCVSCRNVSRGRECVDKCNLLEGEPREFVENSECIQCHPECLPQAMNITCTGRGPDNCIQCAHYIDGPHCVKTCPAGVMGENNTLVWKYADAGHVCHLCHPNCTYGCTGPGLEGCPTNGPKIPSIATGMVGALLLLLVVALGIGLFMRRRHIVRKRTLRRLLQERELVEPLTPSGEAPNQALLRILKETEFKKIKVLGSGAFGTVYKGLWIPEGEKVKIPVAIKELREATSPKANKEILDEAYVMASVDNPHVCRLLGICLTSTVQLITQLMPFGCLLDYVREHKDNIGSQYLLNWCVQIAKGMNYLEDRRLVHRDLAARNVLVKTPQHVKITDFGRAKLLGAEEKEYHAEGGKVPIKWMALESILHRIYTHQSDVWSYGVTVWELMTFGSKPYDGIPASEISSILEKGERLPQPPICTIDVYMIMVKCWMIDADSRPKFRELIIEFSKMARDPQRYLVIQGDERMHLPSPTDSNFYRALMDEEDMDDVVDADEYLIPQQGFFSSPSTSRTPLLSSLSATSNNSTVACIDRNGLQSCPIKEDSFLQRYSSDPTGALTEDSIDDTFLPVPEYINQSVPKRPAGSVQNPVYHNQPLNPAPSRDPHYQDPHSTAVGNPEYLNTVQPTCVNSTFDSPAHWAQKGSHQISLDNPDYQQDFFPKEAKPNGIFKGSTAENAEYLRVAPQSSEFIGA

With `CCC(=O)Nc1ccc(C)c(-c2ccc(C(=O)NCC3CC3)cc2)c1`, the inhibition in experiment [1] turned out to be 4.34%; in experiment [2], 1.85%; in [3] it was 2.57%; in experiment [4] it was 6.56%; in [5] it was 6.12%; in [6], 2.49%. In addition, the inhibition in experiment [7] was 5.47%; in [8], 3.28%; in experiment [9], 4.44%; in [10], 0.82%; in experiment [11], 2.33%; in experiment [12], -0.94%. Further, the inhibition in experiment [13] is 3.59%; in experiment [14] it was -1.79%; in [15], -2.2%; in experiment [16], 1.95%; in [17] it was 4.02%; in experiment [18], 6.75%. The inhibition is 8.5% in [19] and 6.82% in experiment [20].

Regarding `O=C(Nc1n[nH]c2cc(-c3ccccc3)ccc12)C1CC1`, the inhibition is 4.74% in experiment [1]; 1.43% in experiment [2]; 5.94% in experiment [3]; 3.06% in experiment [4]; 6.49% in experiment [5]; 2.84% in experiment [6]. Moreover, the inhibition in experiment [7] turned out to be 5.13%; in experiment [8], 4.05%; in [9] it was 0.82%; in [10] it was 2.65%; in experiment [11], 4.64%; in experiment [12], 2.81%. Moreover, the inhibition in experiment [13] came out at 3.37%; in experiment [14], 1.75%; in experiment [15], 3.8%; in experiment [16], 5.17%; in experiment [17], 6.3%; in experiment [18], 6.13%. Also, the inhibition in experiment [19] amounted to 18.9%; in experiment [20], 6.68%.

In the case of `COc1cc2ncn(-c3cc(OCc4cccs4)c(C(N)=O)s3)c2cc1OC`, the inhibition in experiment [1] was 9.5%; in experiment [2], 3.95%; in [3], 4.63%; in [4] it was -1.17%; in experiment [5], 1.76%; in experiment [6], 4.34%. For the same compound, the inhibition is 18.5% in experiment [7]; 2.87% in experiment [8]; 7.86% in experiment [9]; 1.54% in [10]; 5.88% in experiment [11]; -0.25% in [12]. Moreover, the inhibition was 5.43% in [13]; -1.31% in experiment [14]; -1.86% in experiment [15]; -2.47% in experiment [16]; 0.85% in experiment [17]; 8.34% in experiment [18]. For the same compound, the inhibition in experiment [19] was 19.3%; in experiment [20], 7.38%.

Take `COC(=O)Nc1nc2ccc(Sc3ccc(NC(=O)Nc4cc(C(F)(F)F)ccc4F)cc3)cc2[nH]1`: the inhibition in experiment [1] was 7.52%; in [2] it was 56.3%; in [3], 83.5%; in experiment [4], -0.94%; in [5] it was 2.67%; in experiment [6], -0.44%. Moreover, the inhibition in experiment [7] is 2.71%; in experiment [8], 2.04%; in [9] it was 0.54%; in experiment [10] it was 0.63%; in [11], 0.47%; in experiment [12] it was 4.21%. Further, the inhibition in experiment [13] worked out at 1.97%; in experiment [14] it was 25.8%; in experiment [15] it was 89.6%; in experiment [16], 9.91%; in experiment [17] it was 34.5%; in [18], 49.5%. For the same compound, the inhibition worked out at 81.6% in experiment [19] and 43.4% in experiment [20].

In the case of `c1ccc(-c2n[nH]cc2-c2ccnc(-c3ccc(OCCN4CCOCC4)cc3)c2)nc1`, the inhibition was -4.36% in [1]; 7.59% in experiment [2]; 7.75% in experiment [3]; 3.33% in experiment [4]; 6.67% in experiment [5]; -2.03% in experiment [6]. The inhibition in experiment [7] was -1.71%; in experiment [8] it was -0.15%; in experiment [9], -2.39%; in experiment [10] it was -0.02%; in [11], -0.63%; in experiment [12] it was 1.82%. Besides, the inhibition was -2.02% in [13]; 4.75% in experiment [14]; 2.42% in [15]; -1.39% in [16]; -0.22% in experiment [17]; -5.11% in [18]. The inhibition in experiment [19] was -9.05%; in experiment [20] it was 0.38%.

`Cc1nnc(-c2ccc(C)c(-c3ccc(C(=O)NCc4ccc(Cl)cc4)cc3)c2)o1`: the inhibition is 5.62% in [1]; 0.22% in experiment [2]; -0.21% in experiment [3]; -3.58% in [4]; -0.27% in experiment [5]; 1.36% in [6]. Moreover, the inhibition in experiment [7] amounted to 2.71%; in experiment [8], 2.71%; in experiment [9], 1.09%; in [10], 0.7%; in experiment [11], 3.59%; in experiment [12] it was 1.86%. In addition, the inhibition in experiment [13] is 2.04%; in experiment [14], -3.78%; in experiment [15], -3.32%; in [16], -0.26%; in [17], -1.93%; in experiment [18], 6.29%. Also, the inhibition came out at 5.1% in [19] and 2.73% in experiment [20].
